Measurements reported in PubChem BioAssay.

Assay: small-molecule microarray binders of probe aEGFR, primary screen, biochemical, biotinylated probe, 635/667 nm fluorescence (AID 1097);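 further: probe is a biotinylated anti-EGFR antibody binding compounds printed on slides; score combines fluorescence near 667 nm and signal to noise of each spot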
Conditions: higher = more signal

| SMILES | composite z-score |
| --- | --- |
| O=C1C2C=CC(C(O)c3ccc([N+](=O)[O-])cc3)N(Nc3ccccc3)C2C(=O)N1c1ccccc1 (stereo not given) | -0.0509 |
| CC(=O)NCCCC[C@@H]1NC(=O)[C@H]2C[C@@H](C(=O)NCCCCCC[N+](C)(C)C)[C@@H](c3ccc(O)cc3)N2C1=O | -0.125 |
| CCCC[C@H]1OB(O)C[C@H]2C1=C(COC)C[C@H]1C(=O)C=CC(=O)[C@H]12 | -0.071 |
| C[C@@H](OCc1ccccc1)C1NC(=O)[C@@]23C(=O)N[C@@H](Cc4ccccc4)C2[C@H](C)[C@@]2(C)O[C@H]2C3/C=C/C/C=C\CNC(=O)[C@H](Cc2ccccc2)NC1=O (stereo not given in full) | -0.0257 |
| C=CCC(OC(C)=O)[C@@H]1[C@@H](N(Cc2ccc(-c3cccc(C(F)(F)F)c3)o2)C(=O)c2cccc3ccccc23)c2cc(OCCCO)ccc2N1C(=O)c1ccc2ccccc2c1 (stereo not given in full) | -0.122 |
| COCCn1c(C(=O)N2CCCC2)cc2c1C[C@H]1CN(C(=O)c3ccccc3)[C@@](Cc3ccccc3)(C(=O)OC)[C@@H]21 | 0.827 |
| C=CC[C@@]12N=C(c3ccc(OCCCO)cc3)O[C@@H]1c1ccccc1N(Cc1ccccc1)C2=O | 0.0631 |
| C[C@]1(C(=O)NCC(F)(F)F)c2ccccc2C(=O)N(Cc2ccc(OC(F)(F)F)cc2)[C@H]1c1ccc(CO)cc1 | -0.0987 |
| O=C1N(CCS(=O)(=O)c2ccccc2)c2ccccc2[C@@H]2OC(c3ccc(OCCCO)cc3)=N[C@]12CCS(=O)(=O)c1ccccc1 | -0.0333 |
| CN(C)CCCC[C@@H]1NC(=O)[C@@H]2C[C@H](C(=O)NCCCCCCNC(=O)CS)[C@H](c3cccc(OCCO)c3)N2C1=O | 0.124 |
| [N-]=[N+]=Nc1ccccc1[C@@H]1OC(c2ccc(OCCCO)cc2)=N[C@]1(Cc1ccccc1)C(N)=O | 0.224 |
| C=CC[C@]1(C(=O)N(C)C)COC(c2ccc(OCCCO)cc2)=N1 | 0.367 |
| O=C1O[C@@H](c2ccccc2)[C@@H](c2ccccc2)N2[C@@H](c3ccc(O)cc3)[C@]3(C(=O)Nc4ccc(C#CC5=CCCCC5)cc43)[C@@H](C(=O)N3CCCCCCC3)[C@H]12 | 0.465 |
| CCCCC(=C=CC[C@@H](O)c1cccc(OCCO)c1)C[C@@H](O)COCc1ccccc1 | -0.188 |
| [N-]=[N+]=NCc1ccccc1C[C@]1(C(=O)O)COC(c2ccc(OCCCO)cc2)=N1 | -0.0702 |
| COC(=O)[C@]1(CO)N=C(c2ccc(OCCCO)cc2)O[C@@H]1c1ccccc1CN=[N+]=[N-] | -0.285 |
| COc1ccc(NN2C(C(O)c3cc(C(F)(F)F)cc(C(F)(F)F)c3)C=CC3C(=O)N(C4CCCCC4)C(=O)C32)cc1 (stereo not given) | 0.705 |
| CN(C)CCCC[C@@H]1NC(=O)[C@H]2C[C@@H](C(=O)NCc3ccc(F)cc3)[C@@H](c3ccc(O)cc3)N2C1=O | 0.0579 |

| SMILES | composite z-score |
| --- | --- |
| CCCC=C(CCC)[C@@H](NC(=O)c1ccccc1)c1ccc(C(=O)OC)cc1 | 0.23 |
| C=CCC(OC(C)=O)[C@@H]1[C@@H](N(Cc2cccc3ccccc23)C(=O)c2cccc3ccccc23)c2cc(OCCCO)ccc2N1C(=O)Cc1ccc2ccccc2c1 (stereo not given in full) | -0.0675 |
| C=C(COC)/C(=C/C[C@@H](OC(C)=O)c1ccccc1OCCO)c1cc(C(=O)OC)ccc1OC | -0.0141 |
| CO[C@H]1O[C@H](CO)[C@@H](OC(=O)Nc2ccc(C(F)(F)F)cc2)[C@H](OC(=O)Nc2ccccc2-c2ccccc2)[C@@H]1OC(=O)Nc1ccccc1-c1ccccc1 | 0.0752 |
| CCOC(=O)C[C@H]1[C@H](OC(=O)c2ccc(-c3ccccc3)cc2)[C@@H](NC(=O)CC(C)C)c2cc(OCCCO)ccc2N1C(=O)Cc1ccc(OC)cc1 | -0.0084 |
| CCOC(=O)C[C@H]1[C@H](OC(=O)c2cc3ccccc3oc2=O)[C@@H](NC(=O)C2CCCCC2)c2cc(OCCCO)ccc2N1C(=O)Cc1ccc(OC)cc1 | -0.0623 |
| N#Cc1ccc(C(O)C2C=CC3C(=O)NC(=O)C3N2Nc2ccccn2)cc1 (stereo not given) | -0.0594 |
| O=C1C2C=CC(C(O)c3cccs3)N(Nc3ccccc3)C2C(=O)N1c1ccccc1 (stereo not given) | -0.0583 |
| COC(=O)[C@@]1(Cc2ccc(OC)cc2)[C@H]2c3cc(C(=O)N4CCCC4)n(CCc4ccc(OC)c(Br)c4)c3C[C@H]2CN1C(=O)c1ccccc1 | -0.0357 |
| CO[C@H]1O[C@H](CO)[C@@H](OC(=O)Nc2ccc(C(F)(F)F)cc2)[C@H](OC(=O)Nc2ccccc2-c2ccccc2)[C@H]1OC(=O)Nc1ccccc1-c1ccccc1 | 0.0108 |
| CCOC(=O)C1=C(C(=O)OCC)N(S(=O)(=O)CC[Si](C)(C)C)[C@H](c2ccccc2)CC1 | 0.108 |
| CC(C)C(=C=CC[C@@H](O)c1ccccc1OCCO)C[C@@H](O)c1cc(Cl)cc(Cl)c1O | 0.0182 |
| COc1ccc(C#Cc2ccc3c(c2)[C@]2(C(=O)N3)[C@H](C(=O)Nc3nc4ccccc4s3)[C@H]3C(=O)O[C@H](c4ccccc4)[C@H](c4ccccc4)N3[C@@H]2c2ccc(OCCO)cc2)cc1 | 0.123 |
| CC(=O)n1cc(C(O)C2C=CC3C(=O)N(c4ccccc4)C(=O)C3N2Nc2ccccc2F)c2ccccc21 (stereo not given) | -0.146 |
| COCCOC(=O)N1C(=O)[C@@]2(c3cc(C#CC4(O)CCCCCC4)ccc31)[C@H](c1ccc(OCCO)cc1)N1[C@H](c3ccccc3)[C@H](c3ccccc3)OC(=O)[C@H]1[C@@H]2C(N)=O | -0.013 |
| COc1cc2c(cc1O)C(c1ccc(CN3CCCC3)cc1)N(Cc1ccc([N+](=O)[O-])o1)CC2 (stereo not given) | -0.227 |
| COc1ccc(CCNC(=O)[C@@]2(C)c3ccccc3C(=O)N(Cc3cc(C(F)(F)F)cc(C(F)(F)F)c3)[C@H]2c2ccc(CO)cc2)cc1 | 0.577 |
